# Screen size: about 200,000 compounds; about 1,600 (0.8%) were called active.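 Rule for the calls: active = plate Z-score above 3 for both tubulin-high and condensed-nucleus cell shares, with cell loss under 80%, at 10 µM; inactive = the rest, inconclusive results apart.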 The entries come from a sample that favours actives as a whole.
# Assay: tubulin staining increase by stabilizing compounds – imaging, high-content imaging, primary screen (AID 2205);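 for % tubulin-high responders: anti alpha tubulin signal scored within the nucleus-defined area of each cell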;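 for toxicity: 0% = mean cell density of plate MIN control wells and 100% = no cells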
# Settings: HeLa tubulin immunostaining HCS, 24 h, at 10 µM; % Hoechst-high responders: measured here: nuclear condensation Hoechst responders, stronger effect = higher value; % tubulin-high responders: stronger effect = higher value; toxicity: measured here: cytotoxicity by cell density
Structure (SMILES),% Hoechst-high responders,% tubulin-high responders,toxicity
Cc1cc(C)cc(NC(=S)NC2CC3CCCC(C2)N3Cc2cccs2)c1 (stereo not given),1.98%,3.91% (inactive),8.8%
O=C(O)CCn1cc(C=C2C(=O)NC(=S)NC2=O)c(-c2cccc(Br)c2)n1,1.76%,1.65% (inactive),3.44%
CN1CCN(C(=O)COc2ccc(C(C)(C)C)cc2Br)CC1,1.35%,1.46% (inactive),9.25%
CC(Cc1cccs1)NCc1ccc(Cl)cc1 (stereo not given),2.36%,3.24% (inactive),0.83%
Cc1ccc(-c2cc(C(=O)N3CCC4(CC3)OCCO4)no2)cc1,2.17%,2.98% (inactive),5.89%
Cc1cccc(-n2c(C)nc3cc(C(=O)N4CCC5(CC4)OCCO5)ccc32)c1,32.4%,48.1% (active),34.2%
COc1cc(-n2c(=S)[nH]c3ccc(C)cc3c2=O)c(Cl)cc1Cl,23.7%,12.4% (active),29%
C[N+]12CN3CN(CN(C3)C1)C2,0.953%,7.11% (inactive),4.73%
O=C(c1cc(-c2ccncc2)nc2ccccc12)N1CCC2(CC1)OCCO2,1.52%,3.12% (inactive),6.16%
Cc1cccc2c(CCN)c[nH]c12,2.2%,2.61% (inactive),4.06%

# — PubChem BioAssay AID2205 (University of Pittsburgh Molecular Library Screening Center, 2009)
